Test results published in PubChem BioAssay.
Where “and” joins values, the source holds several entries; their conditions need not be identical. Equal entries are not always repeated. For some assays here: Results with a measured potency or affinity are listed apart. Calls of active or inactive are those of the source.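 How the source made its calls, unless noted: active means thallium flux through the channel raised or lowered by more than 3 SD from vehicle-only wells, actives on both sides; inactive means the rest.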

Legend:
[1] = blockers of polyQ-driven CASP3 activation – cell-based (AID 1583); details: polyglutamine-induced caspase-3 activation, cell assay; stronger effect = higher value;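 tested at 10 µM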
[2] = yeast 75Q aggregation reduction – 75Q-TubU reporter (AID 1593); details: Yeast 75Q polyglutamine aggregation reporter
[3] = restoration of touch response, mutant HTT neurons – whole organism, C. elegans mechanosensory neurons, N-terminal huntingtin (AID 1599); details: C. elegans polyQ-huntingtin mechanosensory neurons, stronger effect = higher value
[4] = blockers of cytochrome c efflux from mitochondria – biochemical, purified mitochondria (AID 1603); details: stronger effect = lower value;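 further: mouse liver mitochondria challenged with calcium chloride; signal normalized to the plate average as 100%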
[5] = polyglutamine aggregate formation blockers (AID 1604); details: polyglutamine-induced protein aggregation inhibition assay; stronger effect = higher value; tested at 2.5 µM
[6] = glutamate transport activators, MN-1 cells, MN-1 cell line (AID 1612); details: MN-1 motor neuron cells, stronger effect = higher value;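 further: tested at 1 µM final; 0% = mean of DMSO vehicle wells on each plate; positive means more glutamate uptake than control and negative means less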
[7] = 75Q-TubH aggregate inhibition, S. cerevisiae, yeast (AID 1616); details: S. cerevisiae 75Q-TubH polyglutamine aggregation suppression; stronger effect = higher value
[8] = compounds altering viability of human ES cells (AID 493140; call rule not given here;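 further: cells exposed to compounds for four days before counting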); details: human embryonic stem cell survival screen; stronger effect = higher value
[9] = signal quenchers or enhancers, Cy5 substrate/SSB – biochemical, NIH Clinical Collection, E. coli SSB, artefact control for HCV NS3 helicase inhibitor project (AID 743268; call rule not given here); details: Cy5-oligo bound E. coli SSB, fluorescence interference
[10] = modulation of C. elegans fzo-1 (AID 1259413; call rule not given here;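 further: fzo-1 mutant C. elegans worms in liquid wells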); details: C. elegans fzo-1 modulator screen, mean read-out; stronger effect = higher value
[11] = galactose survival enhancers in mitochondrial complex I cybrids – cell-based, galactose medium, ATP luminescence, primary screen (AID 1645843;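 active means z-score of at least 1.8 in each of two replicates, scored against plate mean and spread of sample wells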;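 further: positive z means more ATP and so rescue of galactose-driven cybrid death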); details: complex I mutant cybrid cells, 72 h, stronger effect = higher value
F380Y/beta1 = assay: BK channel mutant inhibitors and activators – cell-based, U2OS BacMam, thallium flux, beta subunits, selectivity assay, profiling panel (AID 1259406); details: U2OS BacMam BK variants, at 30 µM;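 further: initial slope of Thallos dye fluorescence rise after thallium is added; log ratio against the mean of 0.3% DMSO vehicle wells on the same plate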
F380Y/beta4 = assay: as above; details: U2OS BacMam BK variants, at 30 µM
R275C = assay: as above; details: U2OS BacMam BK variants, at 30 µM
R275C/beta1 = assay: as above; details: U2OS BacMam BK variants, at 30 µM
R275C/beta2Delta = assay: as above; details: U2OS BacMam BK variants, at 30 µM
R275C/beta4 = assay: as above; details: U2OS BacMam BK variants, at 30 µM
R275C/Slo1WT/beta2 = assay: as above; details: U2OS BacMam BK variants, at 30 µM
[12] = P. berghei load reduction in hepatocytes – cell-based, HepG2, luciferase luminescence, HepG2 viability, primary screen (AID 624349; in the data active means parasite load remaining mostly below about 12%, no sharp cut-off; inactive means mostly above about 10%;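 further: 100% = mean of DMSO negative control wells on the same plate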); details: P. berghei liver stage in HepG2, luciferase luminescence, concentration not given here; parasite load remaining: stronger effect = lower value; viability: measured here: HepG2 viability without parasites

Row | Structure (SMILES) | inhibition [1] | score [2] | rescue above control [3] | cytochrome c release ratio [4] | inhibition of aggregation [5] | glutamate uptake change [6] | aggregation suppression score [7] | survival [8] | fluorescence ratio [9] | mean signal [10] | z-score [11] | log fold change Tl+ flux (F380Y/beta1) | log fold change Tl+ flux (F380Y/beta4) | log fold change Tl+ flux (R275C) | log fold change Tl+ flux (R275C/beta1) | log fold change Tl+ flux (R275C/beta2Delta) | log fold change Tl+ flux (R275C/beta4) | log fold change Tl+ flux (R275C/Slo1WT/beta2) | parasite load remaining [12] | viability [12]
1 | NS(=O)(=O)c1cc2c(cc1C(F)(F)F)NC(Cc1ccccc1)NS2(=O)=O (centres undefined) | 23.3% | 1.25 | -3.69 | 1.06 | 66.2% | 10.7% | 1.15 | 3.67 (inactive) | 1.02 (inactive) | 239 (inactive) | 1.88 (inactive) | -0.0798 (inactive) | 0.0179 (inactive) | 0.0405 (inactive) | 0.0248 (inactive) | 0.0558 (inactive) | -0.00759 (inactive) | -0.0386 (inactive) |  | 
2 | CC(=O)CCCCn1c(=O)c2c(ncn2C)n(C)c1=O | 49.3% | 1.37 | -11.6 | 0.83 | 60.9% | -0.27% | 1.44 | 14.1 (inactive) | 1.01 (inactive) | 250 (inactive) | 0.465 (inactive) and 0.86 (inactive) and 0.55 (inactive) | -0.00172 (inactive) | 0.0281 (inactive) | -0.0458 (inactive) | -0.0218 (inactive) | 0.00216 (inactive) | -0.0339 (inactive) | -0.000483 (inactive) |  | 
3 | Cc1ccc(S(=O)(=O)NC(=O)NN2CCCCCC2)cc1 | -0.98% | 1.2 | 1.05 | 1.07 | 69.7% | 14.9% | 0.918 | 3.17 (inactive) | 1.04 (inactive) | 286 (inactive) | 0.415 (inactive) and 0.635 (inactive) and 0.49 (inactive) | 0.00805 (inactive) | -0.0504 (inactive) | -0.0622 (inactive) | -0.00502 (inactive) | -0.0116 (inactive) | 0.0645 (inactive) | -0.0145 (inactive) |  | 
4 | CC(C)[N+](C)(CCOC(=O)C1c2ccccc2Oc2ccccc21)C(C)C | 8.5% | 0.96 | 2.24 | 0.77 | 58.5% | -0.12% | 1.09 | 4.92 (inactive) | 1.03 (inactive) | 251 (inactive) | 0.295 (inactive) and 0.02 (inactive) | -0.0699 (inactive) | -0.0221 (inactive) | 0.0289 (inactive) | 0.0122 (inactive) | -0.014 (inactive) | -0.0395 (inactive) | -0.0246 (inactive) |  | 
5 | Nc1ccc(S(=O)(=O)c2ccc(N)cc2)cc1 | 2.36% | 0.97 | 9.67 | 0.87 | 66.2% | -16.9% | 1.25 | 11.6 (inactive) | 0.97 (inactive) | 228 (inactive) | -0.16 (inactive) | -0.00845 (inactive) | 0.0288 (inactive) | -0.00888 (inactive) | -0.0191 (inactive) | 0.0154 (inactive) | -0.0181 (inactive) | -0.0232 (inactive) |  | 
6 | CCN(CC)CCNC(=O)c1ccc(N)cc1 | -1.81% | 1.26 | 9.03 | 1.74 | 49.4% | -9.57% | 1.03 | 12.9 (inactive) |  | 241 (inactive) | 0.47 (inactive) and -0.57 (inactive) and 0.345 (inactive) | 0.0223 (inactive) | 0.0227 (inactive) | 0.0572 (inactive) | -0.0679 (inactive) | -0.0122 (inactive) | -0.0764 (inactive) | -0.03 (inactive) |  | 
7 | OC(CCN1CCCCC1)(c1ccccc1)C1CCCCC1 (centres undefined) | -21% | 1.21 | 1.37 | 1.32 | 88.9% | -20.9% | 1.42 | 3.42 (inactive) | 0.99 (inactive) | 211 (inactive) | -0.545 (inactive) and -0.525 (inactive) | 0.00768 (inactive) | 0.0698 (inactive) | -0.119 (active) | 0.105 (inactive) | -0.0882 (inactive) | 0.0638 (inactive) | 0.0146 (inactive) |  | 
8 | CC[N+](C)(C)c1cccc(O)c1 | 0.97% | 1.45 | -4.06 | 0.79 | 49.4% | -4.41% | 1.27 | 20.2 (inactive) | 1.03 (inactive) | 239 (inactive) | 0.66 (inactive) and 0.015 (inactive) | -0.0227 (inactive) | 0.00778 (inactive) | 0.00231 (inactive) | -0.022 (inactive) | 0.0107 (inactive) | -0.0318 (inactive) | 0.00666 (inactive) |  | 
9 | CN(C)CCCN1c2ccccc2Sc2ccc(Cl)cc21 | 1.97% | 0.97 | 0 | 1.17 | 35.3% | 11.9% | 1.25 | 3.17 (inactive) | 1.03 (inactive) | 252 (inactive) | -1.52 (inactive) and -1.29 (inactive) and -1.43 (inactive) | -0.176 (active) | 0.171 (active) | -0.0248 (inactive) | 0.272 (active) | 0.103 (active) | 0.154 (active) | -0.0668 (inactive) |  | 
10 | O=C1NC(=O)C(c2ccccc2)(c2ccccc2)N1 | 5.01% | 1.42 | 6.5 | 0.9 | 62.8% | -8.41% | 1.74 |  | 1.01 (inactive) | 250 (inactive) | 0.08 (inactive) and 1.09 (inactive) and 0.395 (inactive) | 0.0354 (inactive) | 0.0289 (inactive) | -0.00405 (inactive) | -0.0211 (inactive) | 0.0126 (inactive) | -0.0221 (inactive) | 0.0271 (inactive) |  | 
11 | CC(N=C(NC#N)Nc1ccncc1)C(C)(C)C (centres undefined) |  |  |  |  |  |  |  | 59.8 (inactive) | 0.97 (inactive) | 282 (inactive) | 0.04 (inactive) and -0.155 (inactive) and 0.65 (inactive) | 0.0184 (inactive) | 0.00227 (inactive) | 0.000868 (inactive) | 0.00651 (inactive) | -0.00406 (inactive) | -0.0193 (inactive) | -0.0219 (inactive) |  | 
12 | CN(C)CCC[C@@]1(c2ccc(F)cc2)OCc2cc(C#N)ccc21 |  |  |  |  |  |  |  |  | 1.05 (inactive) | 287 (inactive) | 0.15 (inactive) and 0.43 (inactive) | -0.0013 (inactive) | 0.042 (inactive) | -0.0846 (inactive) | 0.0547 (inactive) | 0.0841 (inactive) | 0.0144 (inactive) | 0.0208 (inactive) | 78.9% (inactive) and 44.8% (inactive) | 63.5% and 102%
13 | CCCCC1=NC2(CCCC2)C(=O)N1Cc1ccc(-c2ccccc2-c2nn[nH]n2)cc1 |  |  |  |  |  |  |  |  | 1.06 (inactive) | 269 (inactive) | 1.65 (inactive) | 0.0995 (active) | 0.0736 (inactive) | 0.00561 (inactive) | 0.109 (active) | 0.104 (active) | 0.051 (inactive) | 0.0476 (inactive) | 50.9% (inactive) and 54.9% (inactive) and 98.2% (inactive) | 86.5% and 93.9% and 73.1%
14 | Cc1nc2ccccn2c(=O)c1CCN1CCC(C(=O)c2ccc(F)cc2)CC1 |  |  |  |  |  |  |  | 8.08 (inactive) | 0.95 (inactive) | 234 (inactive) | -1.02 (inactive) and -0.645 (inactive) | 0.0396 (inactive) | 0.0319 (inactive) | -0.025 (inactive) | -0.0266 (inactive) | -0.0363 (inactive) | -0.0285 (inactive) | 0.00703 (inactive) |  | 
15 | CCCNC(C)C(=O)Nc1ccccc1C (centres undefined) | 1.52% | 1.18 | -3.71 | 0.7 | 74.9% | 3.66% | 1.11 | 13.5 (inactive) | 0.103 (active) | 270 (inactive) | 0.075 (inactive) and 0.325 (inactive) and 0.175 (inactive) | 0.00249 (inactive) | 0.0146 (inactive) | -0.0216 (inactive) | -0.0631 (inactive) | 0.0403 (inactive) | -0.00233 (inactive) | 0.0338 (inactive) |  | 
16 | CCN(CC)CCOC(=O)C1(C2CCCCC2)CCCCC1 | -0.16% | 0.92 | 8.2 | 0.58 | 78.3% | -7.11% | 1.04 | 16.2 (inactive) | 1.01 (inactive) | 236 (inactive) | -0.95 (inactive) and -0.895 (inactive) and -2.66 (inactive) | -0.0697 (inactive) | -0.0157 (inactive) | -0.00463 (inactive) | 0.0871 (inactive) | 0.0332 (inactive) | 0.0991 (inactive) | 0.00259 (inactive) |  | 
17 | CSc1ccc2c(c1)N(CCC1CCCCN1C)c1ccccc1S2 (centres undefined) | 43.3% | 0.94 | 0 | 0.4 | 7.32% | -2.39% | 0.91 | 2.08 (inactive) | 1.05 (inactive) | 275 (inactive) | -1.38 (inactive) and -1.5 (inactive) and -2.41 (inactive) | 0.338 (active) | 0.259 (active) | -0.424 (active) | 0.517 (active) | -0.136 (active) | 0.753 (active) | -0.146 (active) |  | 
18 | CN(C)CCOC(C)(c1ccccc1)c1ccccn1 (centres undefined) | 9.79% | 1.23 | -5.3 | 0.7 | 77% | 7.08% | 1.46 | 6.42 (inactive) | 1.04 (inactive) | 230 (inactive) | 0.14 (inactive) and -0.05 (inactive) and 0.35 (inactive) | -0.0273 (inactive) | 0.0181 (inactive) | -0.00524 (inactive) | -0.0059 (inactive) | -0.00567 (inactive) | 0.0164 (inactive) | 0.0279 (inactive) |  | 
19 | Cc1ccc(Cl)c(Nc2ccccc2C(=O)O)c1Cl | 12.9% | 0.67 | 16.6 | 1.42 | 46.5% | -15.8% | 0.94 | 16.6 (inactive) | 0.6 (active) | 249 (inactive) | 2.05 (inactive) and 0.72 (inactive) | 0.408 (active) | 0.386 (active) | 0.0346 (inactive) | 0.34 (active) | 0.336 (active) | 0.266 (active) | 0.0371 (inactive) |  | 
